Reference: PubChem BioAssay (Tox21)
Inconclusive results are not listed. The source made the active and inactive calls. Unless noted, calls follow the shape of the dose curve; as a rule, active = well fitted curve in the direction sought with a large enough effect in the repeat runs; inconclusive = weak or mixed curves; inactive = no such curve, though single readings can be large; an effect the other way counts as inactive or inconclusive.

How the values were obtained:
[1] = qHTS assay to test for compound auto fluorescence at 535 nm (green) in HEK293 cells (AID 720680)
[2] = qHTS assay to test for compound auto fluorescence at 460 nm (blue) in HEK293 cell free culture (AID 720681)
In short: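 Compounds were added to cell-free DMEM with 10% FBS and fluorescence read directly. The blue channel used 405 nm excitation and 460 nm emission, with triamterene as the reference fluorophore.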

[3] = qHTS assay to test for compound auto fluorescence at 535 nm (green) in HEK293 cell free culture (AID 720682)
In short: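 DMEM + 10% FBS, cell-free; cpd or DMSO pinned in; Ex485/Em535 read; output as fluorescein-equivalent signal.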

[4] = qHTS assay to test for compound auto fluorescence at 590 nm (red) in HEK293 cell free culture (AID 720683)
In short: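 Cell-free wells of DMEM with 10% FBS received compound, and intrinsic fluorescence was read at excitation/emission 540/590 nm. Values expressed as equivalence to Rose Bengal sodium.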

[5] = qHTS assay to test for compound auto fluorescence at 590 nm (red) in HepG2 cell free culture (AID 720684)
In short: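 Auto fluorescence equivalency versus Rose Bengal sodium, red channel Ex/Em 540/590 nm; compounds in cell-free MEM/10% FBS; DMSO vehicle control.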

[6] = qHTS assay to test for compound auto fluorescence at 460 nm (blue) in HepG2 cell free culture (AID 720685)
In short: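 Cell-free plates of MEM plus 10% FBS received 23 nL compound or DMSO vehicle; blue-channel (405/460 nm) intensity scored against triamterene as reference fluorophore.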

[7] = qHTS assay to test for compound auto fluorescence at 535 nm (green) in HepG2 cell free culture (AID 720686)
[8] = qHTS assay to test for compound auto fluorescence at 460 nm (blue) in HepG2 cells (AID 720687)
In short: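 HepG2 cells in MEM with 10% FBS, attached overnight at 37 C, were exposed to compound or DMSO for 1 hr at 37 C, 5% CO2. Blue fluorescence was read at 405/460 nm, with triamterene as reference fluorophore.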

[9] = qHTS assay for identifying genotoxic compounds that show differential cytotoxicity against isogenic chicken DT40 cell lines with known DNA damage response pathways - wild type cell line (AID 743012); also: nearly all actives have a fitted effect of over 60% in size; also: potency is read from the fitted curve at half-maximal effect
In short: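 Luminescent ATP viability signal (CellTiter-Glo, 30 min RT) recorded after wild type DT40 cells were incubated with compounds for 40 h at 37 C/5% CO2.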

[10] = qHTS assay for identifying genotoxic compounds that show differential cytotoxicity against isogenic chicken DT40 cell lines with known DNA damage response pathways - Rev3 mutant cell line (AID 743014); also: nearly all actives have a fitted effect of over 55% in size; also: potency is read from the fitted curve at half-maximal effect
[11] = qHTS assay for identifying genotoxic compounds that show differential cytotoxicity against isogenic chicken DT40 cell lines with known DNA damage response pathways - Rad54/Ku70 mutant cell line (AID 743015); also: nearly all actives have a fitted effect of over 60% in size; also: potency is read from the fitted curve at half-maximal effect
[12] = qHTS assay to identify small molecule antagonists of the androgen receptor (AR) signaling pathway - cell viability counter screen (AID 743033; also: nearly all actives have a fitted effect of over 45% in size)
[13] = qHTS assay to identify small molecule antagonists of the androgen receptor (AR) signaling pathway using the MDA cell line - cell viability counter screen (AID 743041; also: nearly all actives have a fitted effect of over 45% in size)
In short: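 Compound exposure lasted 16 h at 37C in MDA-kb2 AR-luc cells stimulated with R1881. Protease-based CellTiter-Fluor reagent was applied for the final 30 min and fluorescence measured.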

[14] = qHTS assay to identify small molecule antagonists of the glucocorticoid receptor (GR) signaling pathway - cell viability counter screen (AID 720693); also: nearly all actives have a fitted effect of over 55% in size
[15] = target: Glucocorticoid receptor (Homo sapiens) (UniProt P04150); experiment: qHTS assay to identify small molecule agonists of the glucocorticoid receptor (GR) signaling pathway (AID 720691; active = well fitted activation curve with a large enough effect in the signal ratio in the repeat runs, not every such curve was filed as active; the % refers to the signal ratio)
In short: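 Cells: GR-bla HeLa, endogenous GR with stably integrated GRE-beta-lactamase reporter. Treatment 18 h, 37 C, compounds delivered in DMSO. Detection via LiveBLAzer B/G FRET substrate, 2 h RT, fluorescence intensity.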

[16] = target: Glucocorticoid receptor (Homo sapiens) (UniProt P04150); experiment: qHTS assay to identify small molecule antagonists of the glucocorticoid receptor (GR) signaling pathway (AID 720692; active = well fitted inhibition curve with a large enough effect in the signal ratio in the repeat runs, not every such curve was filed as active; the % refers to the signal ratio)
In short: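 Quantitative HTS in antagonist format: HeLa cells expressing endogenous GR and a stably integrated GRE-bla reporter, stimulated with 5 nM dexamethasone (final) alongside test compounds for 18 h.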

[17] = target: Androgen receptor (Homo sapiens) (UniProt P10275); experiment: qHTS assay to identify small molecule agonists of the androgen receptor (AR) signaling pathway (AID 743036; active = well fitted activation curve with a large enough effect in the signal ratio in the repeat runs, with a control signal flat, not every such curve was filed as active; the % refers to the signal ratio)
In short: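 Screening used 2,000 AR-bla HEK293 cells per well, treated 16 h at 37C with test compounds in DMSO alongside positive and DMSO-only controls; beta-lactamase activity was then read by LiveBLAzer B/G FRET fluorescence after 2 h at room temperature.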

[18] = target: Androgen receptor (Homo sapiens) (UniProt P10275); experiment: qHTS assay to identify small molecule agonists of the androgen receptor (AR) signaling pathway using the MDA cell line (AID 743040; also: nearly all actives have a fitted effect of over 20% in size)
In short: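 Testing was done with the MDA-kb2 AR-luc line, a human breast carcinoma stably transfected with MMTV-luciferase containing AR and GR response elements. Cells were exposed 16 h at 37C before ONE-Glo luminescence detection.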

[19] = target: Androgen receptor (Homo sapiens) (UniProt P10275); experiment: qHTS assay to identify small molecule antagonists of the androgen receptor (AR) signaling pathway using the MDA cell line (AID 743042; also: nearly all actives have a fitted effect of over 55% in size)
In short: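 MDA-kb2 breast carcinoma cells carrying MMTV-luciferase (AR/GR responsive) were co-treated with compounds and the agonist R1881 for 16 h at 37C. Inhibition read as ONE-Glo luminescence; CellTiter-Fluor fluorescence measured in parallel for cytotoxicity.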

[20] = target: Androgen receptor (Homo sapiens) (UniProt P10275); experiment: qHTS assay to identify small molecule antagonists of the androgen receptor (AR) signaling pathway (AID 743035; active = well fitted inhibition curve with a large enough effect in the signal ratio in the repeat runs, not every such curve was filed as active; the % refers to the signal ratio)
In short: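 Quantitative HTS of the Tox21 10K library used HEK293 AR-UAS-bla cells stimulated with R1881 alongside compound for 16 h at 37C, followed by beta-lactamase FRET detection (LiveBLAzer B/G, 2 h, RT).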
% is scaled to controls: 0 for no effect and ±100 for the full control effect.

Sequence of Androgen receptor (Homo sapiens) (P10275 whole entry, looked up): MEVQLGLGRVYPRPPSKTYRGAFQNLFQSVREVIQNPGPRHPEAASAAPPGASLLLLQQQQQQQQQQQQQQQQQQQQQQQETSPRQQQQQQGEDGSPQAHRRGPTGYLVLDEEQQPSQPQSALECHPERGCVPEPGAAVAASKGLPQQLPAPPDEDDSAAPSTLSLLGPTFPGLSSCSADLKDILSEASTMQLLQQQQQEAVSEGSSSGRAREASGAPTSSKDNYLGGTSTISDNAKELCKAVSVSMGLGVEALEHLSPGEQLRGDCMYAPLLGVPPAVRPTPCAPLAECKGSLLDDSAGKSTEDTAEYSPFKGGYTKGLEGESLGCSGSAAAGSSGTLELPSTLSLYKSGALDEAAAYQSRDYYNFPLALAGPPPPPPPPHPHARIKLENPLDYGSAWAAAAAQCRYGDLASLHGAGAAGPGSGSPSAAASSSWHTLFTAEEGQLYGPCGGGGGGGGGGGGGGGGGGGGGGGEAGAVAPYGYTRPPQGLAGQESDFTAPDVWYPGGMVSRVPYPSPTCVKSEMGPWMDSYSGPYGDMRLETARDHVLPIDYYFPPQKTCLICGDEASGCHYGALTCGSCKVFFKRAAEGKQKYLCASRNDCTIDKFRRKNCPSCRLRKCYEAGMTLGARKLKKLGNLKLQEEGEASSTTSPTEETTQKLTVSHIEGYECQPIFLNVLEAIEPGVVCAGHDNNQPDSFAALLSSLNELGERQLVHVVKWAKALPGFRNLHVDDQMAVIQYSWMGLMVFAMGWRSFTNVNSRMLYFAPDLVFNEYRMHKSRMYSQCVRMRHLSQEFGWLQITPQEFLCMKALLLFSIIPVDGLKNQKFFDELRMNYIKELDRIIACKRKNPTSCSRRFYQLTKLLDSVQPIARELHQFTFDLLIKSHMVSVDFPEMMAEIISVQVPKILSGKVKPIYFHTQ
Sequence of Glucocorticoid receptor (Homo sapiens) (P04150 whole entry, looked up): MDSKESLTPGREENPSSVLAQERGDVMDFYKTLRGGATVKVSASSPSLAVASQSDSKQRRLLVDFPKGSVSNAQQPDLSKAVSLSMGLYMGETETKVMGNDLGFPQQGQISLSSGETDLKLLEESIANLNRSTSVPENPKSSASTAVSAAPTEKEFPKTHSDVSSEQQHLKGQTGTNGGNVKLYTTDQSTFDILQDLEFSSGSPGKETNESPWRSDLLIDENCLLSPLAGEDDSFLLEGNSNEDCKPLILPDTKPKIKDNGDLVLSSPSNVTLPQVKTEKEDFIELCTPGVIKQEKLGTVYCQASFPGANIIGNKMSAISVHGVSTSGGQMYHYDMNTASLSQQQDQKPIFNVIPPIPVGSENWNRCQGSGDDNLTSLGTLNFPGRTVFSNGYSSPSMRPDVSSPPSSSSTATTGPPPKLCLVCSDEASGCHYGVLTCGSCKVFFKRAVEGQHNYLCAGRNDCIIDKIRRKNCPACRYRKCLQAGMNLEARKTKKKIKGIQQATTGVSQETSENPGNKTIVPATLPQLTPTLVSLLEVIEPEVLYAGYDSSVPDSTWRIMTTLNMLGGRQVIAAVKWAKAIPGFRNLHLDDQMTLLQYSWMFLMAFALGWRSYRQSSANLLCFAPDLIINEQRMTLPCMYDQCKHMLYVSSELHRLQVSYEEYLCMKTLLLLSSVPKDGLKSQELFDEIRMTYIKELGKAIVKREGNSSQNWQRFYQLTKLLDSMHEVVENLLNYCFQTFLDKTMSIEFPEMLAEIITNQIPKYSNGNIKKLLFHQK

CN(C)N=Nc1ccccc1
inactive: outcome [1] | Potency [2] | outcome [3] | outcome [4] | outcome [5] | Potency [6] | outcome [7] | Potency [8] | Potency [9] | Potency [10] | Potency [11] | outcome [12] | Potency [13]

O=S(=O)(c1cccc2cnccc12)N1CCCNCC1
inactive: outcome [1] | Potency [2] | outcome [3] | outcome [4] | outcome [5] | Potency [6] | outcome [7] | Potency [8] | outcome [14] | Potency [9] | Potency [11] | outcome [12] | Potency [13]

N#CCc1ccccc1[N+](=O)[O-]
inactive: outcome [1] | Potency [2] | outcome [3] | outcome [4] | outcome [5] | Potency [6] | outcome [7] | Potency [8] | outcome [14] | Potency [10] | Potency [11] | outcome [12] | Potency [13]

C=C(C)[C@@H]1CCC2=CC(=O)C[C@@H](C)[C@]2(C)C1
inactive: outcome [1] | Potency [2] | outcome [3] | outcome [4] | outcome [5] | Potency [6] | Potency [8] | outcome [14] | Potency [10] | Potency [11] | outcome [12] | Potency [13]

CC(=O)OC(C)(C)C
inactive: outcome [1] | Potency [2] | outcome [3] | outcome [4] | outcome [5] | Potency [6] | Potency [8] | outcome [14] | Potency [9] | Potency [10] | Potency [11] | outcome [12] | Potency [13]

CCCCCCCCCCCCCCC
inactive: outcome [1] | Potency [2] | outcome [3] | outcome [4] | outcome [5] | Potency [6] | Potency [8] | Potency [15] | Potency [16] | outcome [14] | Potency [9] | Potency [10] | Potency [11] | outcome [12] | Potency [13]

C=C(C)C(=O)OCCC(C)OC(=O)C(=C)C (configuration not stated)
inactive: outcome [1] | outcome [3] | outcome [4] | outcome [5] | Potency [6] | outcome [7] | Potency [8] | Potency [15] | Potency [16] | outcome [14] | Potency [9] | Potency [10] | Potency [11] | outcome [12] | Potency [13]

C1CCCCCCCCCCC1
inactive: fluorescence, % of fluorescein [1] 0.0284% [at 18.6 µM] | fluorescence, % of fluorescent control [2] -0.122% [at 18.6 µM] | activity change [3] 0.0049% [at 18.6 µM] | fluorescence, % of fluorescent control [4] -0.0432% [at 18.6 µM] | fluorescence, % of Rose Bengal [5] -0.141% [at 18.6 µM] | fluorescence, % of fluorescent control [6] -0.102% [at 18.6 µM] | fluorescence, % of fluorescent control [8] -0.112% [at 18.6 µM] | Potency [9] | Potency [10] | Potency [11] | outcome [12] | outcome [17] | Potency [18] | Potency [13] | outcome [19]

C=C(C)C(=O)OCCCCCCCCCCCCCCCCCC
inactive: fluorescence, % of fluorescein [1] 0.0795% [at 18.6 µM] | fluorescence, % of fluorescent control [2] -0.0848% [at 18.6 µM] | activity change [3] -0.0033% [at 18.6 µM] | fluorescence, % of fluorescent control [4] -0.0264% [at 18.6 µM] | fluorescence, % of Rose Bengal [5] -0.0496% [at 18.6 µM] | fluorescence, % of fluorescent control [6] -0.0261% [at 18.6 µM] | fluorescence, % of fluorescent control [8] 0.214% [at 18.6 µM] | Potency [16] | outcome [14] | Potency [9] | Potency [10] | Potency [11] | outcome [12] | Potency [13]

CCCC=O
inactive: outcome [1] | Potency [2] | outcome [3] | outcome [4] | outcome [5] | Potency [6] | Potency [8] | Potency [15] | Potency [16] | outcome [14] | Potency [9] | Potency [10] | Potency [11] | outcome [12] | Potency [13]

O=C(O)c1cccc(C(=O)O)n1
inactive: outcome [1] | Potency [2] | outcome [3] | outcome [4] | outcome [5] | Potency [6] | Potency [8] | Potency [16] | outcome [14] | Potency [9] | Potency [10] | Potency [11] | outcome [12] | Potency [13]

CCC(C(=O)NC(N)=O)c1ccccc1 (configuration not stated)
inactive: outcome [1] | Potency [2] | outcome [3] | outcome [4] | outcome [5] | Potency [6] | Potency [8] | Potency [15] | Potency [16] | outcome [14] | Potency [9] | Potency [10] | Potency [11] | outcome [12] | Potency [13]

CC(C)COC(=O)c1ccccc1O
inactive: outcome [1] | Potency [2] | outcome [3] | outcome [4] | outcome [5] | Potency [6] | Potency [8] | Potency [15] | Potency [16] | outcome [14] | Potency [9] | Potency [11] | outcome [12] | Potency [13]
active: Potency [10] 24.3 µM

Cc1cc(C)c(NC(=O)CN(CC(=O)O)CC(=O)O)c(C)c1Br
inactive: outcome [1] | Potency [2] | outcome [3] | outcome [4] | outcome [5] | Potency [6] | Potency [8] | Potency [15] | outcome [14] | Potency [9] | Potency [10] | Potency [11] | outcome [12] | Potency [13]

CCN1CCCC1CNC(=O)c1cc(S(N)(=O)=O)ccc1OC (configuration not stated)
inactive: outcome [1] | Potency [2] | outcome [3] | outcome [4] | outcome [5] | Potency [6] | Potency [8] | Potency [15] | Potency [9] | Potency [11] | outcome [12] | Potency [20] | outcome [17] | Potency [18] | Potency [13] | outcome [19]

C/C=C1\C(=O)C[C@H]2[C@@H]3CCC4=CC(=O)CC[C@]4(C)[C@H]3CC[C@]12C
active: Potency [9] 18.9 µM | Potency [11] 13.4 µM
inactive: outcome [1] | Potency [2] | outcome [3] | outcome [4] | outcome [5] | Potency [6] | Potency [8] | outcome [14] | Potency [13]

O=C(O)c1ccccc1S
inactive: outcome [1] | Potency [2] | outcome [3] | outcome [4] | outcome [5] | Potency [6] | Potency [8] | Potency [15] | Potency [16] | outcome [14] | Potency [10] | Potency [11] | outcome [12] | Potency [13]
